{"source": "PubChem BioAssay (NCI)", "note": "Compounds without any hit were thinned out: in the full panel of roughly 83,000, 20% have a hit.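 In brief: 96-well plates, 48 h treatment, single concentration, percent growth endpoint.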 Unmarked numbers belong to inactive results. The source made the active and inactive calls. Rule for the calls: active = growth percent below 10; inactive = the rest."}
{"system": "NCI-H322M lung", "assay": "NCI-60 one-dose screen, 48 h (100 = growth as untreated, 0 = no growth, -100 = all killed)", "conditions": "10 µM unless noted"}
{"smiles": "NC(=O)CC1C=CCC1", "note": "(stereo unspecified)", "growth": "108%"}
{"smiles": "CC(=O)Nc1ccc(C=Nc2ccc3ccccc3c2)cc1", "growth": "111%"}
{"smiles": "O=[N+]([O-])c1ccc(O)c(-c2nc3ccccc3s2)c1", "growth": "90.7%"}
{"smiles": "CCOC(=O)c1nn(C2CCCCO2)c2ccc(NC(=O)Cn3nnc4ccccc43)cc12", "note": "(stereo unspecified)", "growth": "96.9%"}
{"smiles": "COC(=O)c1cc2c(=O)[nH]cc3c2c(n1)CCC3", "growth": "108%"}
{"smiles": "CCCCCn1c(C)cc(/C=C\\c2ccc3cc(C)ccc3[n+]2C)c1C", "growth": "30.3%"}
{"smiles": "O=c1[nH]c2cc(Cl)c(Cl)cc2n2cc3ncccc3c12", "growth": "97.9%"}
{"smiles": "c1nc(N2CCOCC2)c2[nH]ccc2n1", "growth": "104%"}
{"smiles": "CCCC[C@@H](C=O)NC(=O)[C@H](CC(C)C)NC(=O)[C@H](CC(C)C)NC(=O)OCc1ccccc1", "growth": "15.1%"}
{"smiles": "CNC(=O)c1cc(Oc2ccc3nc(NC(=O)c4ccc5ncccc5c4)sc3c2)ccn1", "growth": "99%"}
{"smiles": "CC(C)(C)OC(=O)N1C=C/C(=C\\Cn2cc(-c3ccccc3)nn2)CC1", "growth": "80.9%"}
{"smiles": "CC[C@@H]1NC(=O)[C@@H]2CCCCN2C(=O)[C@@H]2CCCN2C(=O)[C@@H](NC(=O)[C@H](Cc2cc(F)cc(F)c2)NC(=O)Nc2ccc(C3CC3)cc2F)[C@H](C)OC(=O)[C@@H]2C[C@@H](C)CN2C1=O", "growth": "41.1%"}
{"smiles": "CCCSc1nc(N)nc2nc[nH]c12", "growth": "161%"}
{"smiles": "O=C(Nc1ccc(F)cc1)c1ccccc1", "growth": "103%"}
{"smiles": "COc1ccc(-c2ccc(NNC(=O)c3ccc(F)cc3)nn2)cc1OC", "growth": "72.2%"}
{"smiles": "COc1ccc(C(=O)CSc2nnc(-c3cc(-c4ccccc4)nc4ccccc34)o2)cc1", "growth": "99.7%"}
{"smiles": "O=C(O)c1cc([N+](=O)[O-])ccc1Br", "growth": "94.1%"}
{"smiles": "O=C(Nc1ccc(Oc2ccc(F)cc2)c(Cl)c1)c1cccnn1", "growth": "87.6%"}
{"smiles": "Cc1cc(-c2ccc(N=Nc3c(S(=O)(=O)O)cc4cc(S(=O)(=O)O)cc(N)c4c3O)c(C)c2)ccc1N=Nc1cc(S(=O)(=O)O)c2ccccc2c1O", "growth": "86.5%"}
{"smiles": "COc1cc2c(cc1OCCCN1CCN(CCCOc3cc4c(cc3OC)C(=O)N3C[C@H](F)C[C@H]3C=N4)CC1)N=C[C@@H]1C[C@@H](F)CN1C2=O", "growth": "-23.6% (active)"}
{"smiles": "Cc1nc(Cl)cc(N(c2cc(Cl)nc(C)n2)c2ncc(C(=O)Nc3c(C)cccc3Cl)s2)n1", "growth": "52.2%"}
{"smiles": "Cn1cc(-c2noc(-c3cn(C)c4ncc(Br)cc34)n2)c2cc(Cl)ccc21", "growth": "47.4%"}
{"smiles": "C=C(C)[C@@H]1CC[C@]2(C(N)=O)CC[C@]3(C)[C@H](CC[C@@H]4[C@@]5(C)C/C(=C/c6cccnc6)[C@H](O)C(C)(C)[C@@H]5CC[C@]43C)[C@@H]12", "growth": "35.6% [100 µM]"}
{"smiles": "Nc1nc(Nc2ccccc2)c2ncn(Cc3ccc4c(c3)OCO4)c2n1", "growth": "58.1%"}
{"smiles": "C[n+]1c2ccccc2nc2c(N)cc(N)cc21", "growth": "71.2%"}
{"smiles": "CCOC(=O)c1cc(C(=O)c2ccc(OC)c(OC)c2)n2ccc(-c3ccccn3)cc12", "growth": "58.7%"}
{"smiles": "O=C(NNc1ccc(-c2ccccc2)nn1)c1ccccc1", "growth": "94.7%"}
{"smiles": "CCOC(=O)c1nc2c3ccccc3ccn2c1C(=O)OC", "growth": "95.6%"}
{"smiles": "c1cc2ccc3cc2cc1CNCCN1CCNCc2ccc4ccc(cc4c2)CNCCN(CCNC3)CCNCc2ccc3ccc(cc3c2)CNCC1", "growth": "56.3%"}
{"smiles": "Cn1cc(-c2nnc(-c3cn(C)c4ncc(Br)cc34)s2)c2cc(Br)ccc21", "growth": "89.8%"}
{"smiles": "O=C1/C(=C/c2cccc(OCc3ccccc3)c2)Oc2cc(OCCN3CCCCC3)ccc21", "growth": "75.4%"}
{"smiles": "CN(Cc1cccc(C(F)(F)F)c1)C(=O)[C@@H](CC(=O)N1CCC(N2CCCCC2)CC1)N1C(=O)[C@@H](N2C(=O)OC[C@@H]2c2ccccc2)[C@H]1/C=C/c1ccccc1", "growth": "93.5%"}
{"smiles": "Cc1cc(NN=C(c2ccc(O)cc2)c2ccc(O)cc2)c([N+](=O)[O-])cc1[N+](=O)[O-]", "growth": "59.1%"}
{"smiles": "CCOC(=O)CCC[P+](c1ccccc1)(c1ccccc1)c1ccccc1", "growth": "96.4%"}
{"smiles": "CCN(CC)c1ccc(/C=C/c2ccc3cc(C)ccc3[n+]2CC)cc1", "growth": "35.9%"}
{"smiles": "O=C(N/N=C/c1ccc([N+](=O)[O-])cc1)c1ccc(Br)o1", "growth": "129%"}
{"smiles": "CC(C)C1=NOC(=O)C1=Cc1cn(-c2ccccc2)nc1-c1ccc(Br)cc1", "growth": "90.5%"}
{"smiles": "COc1ncnc2c(-c3ccccc3)cn(COCc3ccccc3)c12", "growth": "86.6%"}
{"system": "HOP-62 NSCLC", "assay": "NCI-60 one-dose screen, 48 h (100 = growth as untreated, 0 = no growth, -100 = all killed)", "conditions": "10 µM unless noted"}
{"smiles": "NC(=O)CC1C=CCC1", "note": "(stereo unspecified)", "growth": "103%"}
{"smiles": "CC(=O)Nc1ccc(C=Nc2ccc3ccccc3c2)cc1", "growth": "114%"}
{"smiles": "O=[N+]([O-])c1ccc(O)c(-c2nc3ccccc3s2)c1", "growth": "88.8%"}
{"smiles": "CCOC(=O)c1nn(C2CCCCO2)c2ccc(NC(=O)Cn3nnc4ccccc43)cc12", "note": "(stereo unspecified)", "growth": "98.8%"}
{"smiles": "COC(=O)c1cc2c(=O)[nH]cc3c2c(n1)CCC3", "growth": "97.4%"}
{"smiles": "CCCCCn1c(C)cc(/C=C\\c2ccc3cc(C)ccc3[n+]2C)c1C", "growth": "-58.9% (active)"}
{"smiles": "O=c1[nH]c2cc(Cl)c(Cl)cc2n2cc3ncccc3c12", "growth": "80.6%"}
{"smiles": "c1nc(N2CCOCC2)c2[nH]ccc2n1", "growth": "114%"}
{"smiles": "CCCC[C@@H](C=O)NC(=O)[C@H](CC(C)C)NC(=O)[C@H](CC(C)C)NC(=O)OCc1ccccc1", "growth": "11.8%"}
{"smiles": "CNC(=O)c1cc(Oc2ccc3nc(NC(=O)c4ccc5ncccc5c4)sc3c2)ccn1", "growth": "112%"}
{"smiles": "CC(C)(C)OC(=O)N1C=C/C(=C\\Cn2cc(-c3ccccc3)nn2)CC1", "growth": "89.3%"}
{"smiles": "CC[C@@H]1NC(=O)[C@@H]2CCCCN2C(=O)[C@@H]2CCCN2C(=O)[C@@H](NC(=O)[C@H](Cc2cc(F)cc(F)c2)NC(=O)Nc2ccc(C3CC3)cc2F)[C@H](C)OC(=O)[C@@H]2C[C@@H](C)CN2C1=O", "growth": "26.7%"}
{"smiles": "CCCSc1nc(N)nc2nc[nH]c12", "growth": "95.7%"}
{"smiles": "O=C(Nc1ccc(F)cc1)c1ccccc1", "growth": "109%"}
{"smiles": "COc1ccc(-c2ccc(NNC(=O)c3ccc(F)cc3)nn2)cc1OC", "growth": "57.6%"}
{"smiles": "COc1ccc(C(=O)CSc2nnc(-c3cc(-c4ccccc4)nc4ccccc34)o2)cc1", "growth": "97.5%"}
{"smiles": "O=C(O)c1cc([N+](=O)[O-])ccc1Br", "growth": "109%"}
{"smiles": "O=C(Nc1ccc(Oc2ccc(F)cc2)c(Cl)c1)c1cccnn1", "growth": "84.2%"}
{"smiles": "Cc1cc(-c2ccc(N=Nc3c(S(=O)(=O)O)cc4cc(S(=O)(=O)O)cc(N)c4c3O)c(C)c2)ccc1N=Nc1cc(S(=O)(=O)O)c2ccccc2c1O", "growth": "93.8%"}
{"smiles": "COc1cc2c(cc1OCCCN1CCN(CCCOc3cc4c(cc3OC)C(=O)N3C[C@H](F)C[C@H]3C=N4)CC1)N=C[C@@H]1C[C@@H](F)CN1C2=O", "growth": "27.6%"}
{"smiles": "Cc1nc(Cl)cc(N(c2cc(Cl)nc(C)n2)c2ncc(C(=O)Nc3c(C)cccc3Cl)s2)n1", "growth": "39.4%"}
{"smiles": "Cn1cc(-c2noc(-c3cn(C)c4ncc(Br)cc34)n2)c2cc(Cl)ccc21", "growth": "50.5%"}
{"smiles": "C=C(C)[C@@H]1CC[C@]2(C(N)=O)CC[C@]3(C)[C@H](CC[C@@H]4[C@@]5(C)C/C(=C/c6cccnc6)[C@H](O)C(C)(C)[C@@H]5CC[C@]43C)[C@@H]12", "growth": "27.5% [100 µM]"}
{"smiles": "Nc1nc(Nc2ccccc2)c2ncn(Cc3ccc4c(c3)OCO4)c2n1", "growth": "40.8%"}
{"smiles": "C[n+]1c2ccccc2nc2c(N)cc(N)cc21", "growth": "56.6%"}
{"smiles": "CCOC(=O)c1cc(C(=O)c2ccc(OC)c(OC)c2)n2ccc(-c3ccccn3)cc12", "growth": "53.1%"}
{"smiles": "O=C(NNc1ccc(-c2ccccc2)nn1)c1ccccc1", "growth": "104%"}
{"smiles": "CCOC(=O)c1nc2c3ccccc3ccn2c1C(=O)OC", "growth": "95.5%"}
{"smiles": "c1cc2ccc3cc2cc1CNCCN1CCNCc2ccc4ccc(cc4c2)CNCCN(CCNC3)CCNCc2ccc3ccc(cc3c2)CNCC1", "growth": "60.3%"}
{"smiles": "Cn1cc(-c2nnc(-c3cn(C)c4ncc(Br)cc34)s2)c2cc(Br)ccc21", "growth": "93.1%"}
{"smiles": "O=C1/C(=C/c2cccc(OCc3ccccc3)c2)Oc2cc(OCCN3CCCCC3)ccc21", "growth": "89.4%"}
{"smiles": "CN(Cc1cccc(C(F)(F)F)c1)C(=O)[C@@H](CC(=O)N1CCC(N2CCCCC2)CC1)N1C(=O)[C@@H](N2C(=O)OC[C@@H]2c2ccccc2)[C@H]1/C=C/c1ccccc1", "growth": "81.2%"}
{"smiles": "Cc1cc(NN=C(c2ccc(O)cc2)c2ccc(O)cc2)c([N+](=O)[O-])cc1[N+](=O)[O-]", "growth": "54.2%"}
{"smiles": "CCOC(=O)CCC[P+](c1ccccc1)(c1ccccc1)c1ccccc1", "growth": "99.8%"}
{"smiles": "CCN(CC)c1ccc(/C=C/c2ccc3cc(C)ccc3[n+]2CC)cc1", "growth": "4.01% (active)"}
{"smiles": "O=C(N/N=C/c1ccc([N+](=O)[O-])cc1)c1ccc(Br)o1", "growth": "119%"}
{"smiles": "CC(C)C1=NOC(=O)C1=Cc1cn(-c2ccccc2)nc1-c1ccc(Br)cc1", "growth": "91.3%"}
{"smiles": "COc1ncnc2c(-c3ccccc3)cn(COCc3ccccc3)c12", "growth": "75.6%"}
